According to PubChem BioAssay AID602295 (Broad Institute, 2012):
Activity calls are given as the source filed them.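 Rule for the calls: active = every separate test run called active, meaning the signal drops and a potency is fitted within twice the top valid dose; inconclusive = runs disagree, poor fit, or flat partial inhibition; inactive = all runs inactive, flat, opposite direction or too weak.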

Target: Mitogen-activated protein kinase 3 (Homo sapiens) (UniProt P27361)
Test: inhibition of MAPK3 kinase activity – biochemical, ADP-Glo luminescence, cherry pick, set 2, selectivity assay for Dyrk1A inhibitor NFAT project, dose response (AID 602295)
Details: ERK1 kinase, 120 min; series mostly up to 10 µM

Mitogen-activated protein kinase 3 (Homo sapiens), sequence (P27361 whole entry, looked up): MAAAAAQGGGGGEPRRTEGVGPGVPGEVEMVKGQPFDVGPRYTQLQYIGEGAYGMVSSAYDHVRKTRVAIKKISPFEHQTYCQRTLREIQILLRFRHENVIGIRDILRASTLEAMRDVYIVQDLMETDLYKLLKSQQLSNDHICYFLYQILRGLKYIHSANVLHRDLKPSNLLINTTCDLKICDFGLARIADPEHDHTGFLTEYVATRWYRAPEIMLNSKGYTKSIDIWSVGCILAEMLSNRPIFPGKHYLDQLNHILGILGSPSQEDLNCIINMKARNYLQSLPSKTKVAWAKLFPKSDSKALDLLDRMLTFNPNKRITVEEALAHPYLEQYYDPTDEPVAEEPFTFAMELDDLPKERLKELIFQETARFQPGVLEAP

outcome, inactive:
COCCNC(=O)c1ccc2c(c1)nc(C)n2-c1cccc(F)c1
CCN1CCN(Cc2ccc(NC(=O)c3ccc(C)c(/C=C/c4cnc(Nc5cc(N6CCNCC6)nc(C)n5)cn4)c3)cc2C(F)(F)F)CC1
CC(=O)Nc1cccc(NC(=O)c2cc3ccccc3o2)c1
c1cncc(CNc2ccnc(-c3ccc4cn[nH]c4c3)n2)c1
Cc1nc(CNc2ncnc3ccc(-c4ccoc4)cc23)cs1
Cc1csc(CN(C)c2ncnc3ccc(-c4ccc5c(c4)OCO5)cc23)n1
O=c1cc(-c2ccccc2Cl)oc2c(NS(=O)(=O)c3ccccc3C(F)(F)F)ccc(O)c12
Cc1occc1CNc1ncnc2ccc(-c3ccc4c(c3)OCO4)cc12
COc1cccc(Nc2ncnc3sc(C)cc23)c1
CC(=O)Nc1ccc(Nc2cc(C)nc3c(-c4ccccc4)cnn23)cc1
N#CCSc1nc(Nc2ccc3c(c2)OCO3)c2ccccc2n1
COc1ccc2c(Cl)c(C(=O)NCc3ccco3)sc2c1
COc1cc(C(=O)Nc2cccc(-c3nncn3C)c2)cc(OC)c1OC
O=C(O)COc1ccc(/C=C/c2nc3ccc([N+](=O)[O-])cc3s2)cc1
Cc1ccc(CNc2ncnc3ccc(-c4ccoc4C)cc23)o1
CCN1CCN(Cc2ccc(NC(=O)c3ccc(C)c(NC(=O)N4CCNC4=O)c3)cc2C(F)(F)F)CC1
CCCNc1ncnc2ccc(-c3ccc4c(c3)OCO4)cc12
Clc1cc(Cl)cc(CNc2cc(-c3ccc4c(c3)OCO4)ncn2)c1
Cc1noc(NS(=O)(=O)c2ccc(NC(=O)c3oc4ccc(F)cc4c3C)cc2)c1C
c1cncc(CNc2cc(-c3ccc4c(c3)OCO4)ncn2)c1
c1nc(NCC2CCCC2)c2cc(-c3ccc4c(c3)OCO4)ccc2n1
Brc1cc(Br)cc(CNc2nccc(-c3ccc4c(c3)OCO4)n2)c1
Clc1cc(Cl)cc(CNc2ncncc2-c2ccc3c(c2)OCO3)c1
COc1cccc(NC(=O)Nc2ccc3c(c2)N(C)C(=O)CS3)c1
c1nc(NCC2CCCO2)c2cc(-c3ccc4c(c3)OCO4)ccc2n1 (stereo not drawn)
COc1cccc(Nc2nc(-c3ccc(O)cc3)cs2)c1
COc1ccc(C(=O)c2sc(Nc3ccccc3F)nc2N)cc1
Clc1ccc(CNc2nccc(-c3ccc4[nH]ncc4c3)n2)cc1Cl
Cc1ccc(CNc2ncnc3ccc(-c4ccc5c(c4)OCO5)cc23)o1
Cc1ccsc1CN(C)c1ncnc2ccc(-c3ccc(CO)o3)cc12
O=C(Nc1nc2ccc(Cl)cc2s1)C1CCCO1 (stereo not drawn)
Clc1ccccc1-c1ccc2ncnc(NCc3ccc4c(c3)OCO4)c2c1
CSCC(=O)Nc1nc(-c2ccc3c(c2)OCCO3)cs1
